Experimental findings from PubChem BioAssay (NCATS) are described below.

Assay [1] addresses Cellular tumor antigen p53 (Homo sapiens) (UniProt P04637). The experiment in a line: Primary qHTS for small molecule compounds that upregulate eGFP-tagged delta133p53alpha (in N-terminal) cells. (AID 2060322).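 For activation: cells pre-induced with doxycycline then dosed without doxycycline; series mostly up to about 56 µM; 0% = DMSO vehicle and 100% = reference activator.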 Note: nearly all actives have a fitted effect of over 75% in size. Note: potency is the fitted concentration of half-maximal effect. Conditions: NCI-H358 eGFP-delta133p53alpha fluorescence, 24 h; activation: hits give high values. Summed up:
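NCI-H358 cells pre-induced 24 h with 10 ng/ml doxycycline for eGFP-delta133p53alpha, plated dox-free and exposed 24 h at 37C to titrated compounds. Fixed, Hoechst-stained; gated GFP peak intensity by laser scanning cytometry, normalized to DMSO (0%) and 57.5 uM 5-azacytidine (100%).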

Assay [2] shares this target. The experiment in a line: Primary qHTS for small molecule compounds that upregulate eGFP-tagged delta133p53alpha (in C-terminal) cells. (AID 2060324).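 Note: 0% = DMSO wells and 100% = 57.5 µM 5-azacytidine.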 Summed up:
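Readout: filtered GFP peak intensity of gated cells (laser scanning cytometer), normalized plate-wise to intraplate controls, DMSO wells = 0% activity. Cells: NCI-H358 D133p53a-eGFP, dox 100 ng/ml 24 h beforehand, then compound 24 h, 37 °C.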
Background: Quantitative high-throughput screening tests each substance at several concentrations.

For assay [3], the target named is Aldehyde dehydrogenase, mitochondrial (Homo sapiens) (UniProt P05091). The assay can be described thus: qHTS for Inhibitors of the Aldehyde Dehydrogenase Family (ALDH2) Validation screens (AID 2061302; active = well fitted inhibition curve with a large enough effect; title and protocol of this record describe different tests;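 note: plate controls were DMSO vehicle for no effect and maximal DPI positive control response for full effect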).
For assay [4] the target is unchanged. The experiment in a line: qHTS for Inhibitors of the Aldehyde Dehydrogenase Family (ALDH2) Confirmatory screens (AID 2061303; active = well fitted inhibition curve with a large enough effect; title and protocol of this record describe different tests; note: % is set by controls: 0 for no effect and ±100 for the full control effect; nearly all actives have a fitted effect of over 45% in size).
Assay [5] is described as follows: qHTS for Inhibitors of the Aldehyde Dehydrogenase Family (ALDH1A2, ALDH1A3, ALDH2, ALDH3A1) (AID 2061307). For Potency: test system not described further here; potency is the fitted concentration of half-maximal effect. Note: nearly all actives have a fitted effect of over 50% in size.
The target of assay [6] is Retinaldehyde dehydrogenase 3 (Homo sapiens) (UniProt P47895). The experiment in a line: qHTS for Inhibitors of the Aldehyde Dehydrogenase Family (ALDH1A3) Confirmatory screens (AID 2061311). Note: nearly all actives have a fitted effect of over 60% in size. Note: potency is the fitted concentration of half-maximal effect.
The target of assay [7] is Aldehyde dehydrogenase 1A1 (Homo sapiens) (UniProt P00352). The assay can be described thus: qHTS for Inhibitors of the Aldehyde Dehydrogenase Family (ALDH1A1) Confirmatory screens (AID 2061316). Note: nearly all actives have a fitted effect of over 65% in size. Note: potency is the fitted concentration of half-maximal effect.
Assay [8] is described as follows: BET inhibitor-based combinations targeting novel dependencies in MECOM-rearranged (r) AML: OCI-AML3 cell line (AID 2202232). Note: potency is the fitted concentration of half-maximal effect; nearly all actives have a fitted effect of over 35% in size. Conditions: Potency: OCI-AML3 viability. Put shortly:
(§1)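 Cells were plated at 500 per well and exposed to an 11-point dose series of each drug for 48 hr. Viability was measured by CellTiter-Glo luminescence, normalized to DMSO and empty-well controls, and summarized as AUC and per-cell-line Z-AUC.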

A short description of assay [9]: BET inhibitor-based combinations targeting novel dependencies in MECOM-rearranged (r) AML: MV-4-11 cell line (AID 2202233). Note: potency is the fitted concentration of half-maximal effect; nearly all actives have a fitted effect of over 45% in size. Put shortly:
(§2)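 Activity is given as area under the curve and as Z-AUC, mean-centred within each cell line. It comes from 11-point dose curves normalized to DMSO and empty wells. CellTiter-Glo luminescence was read after 48 hr drug exposure of 500 cells/well.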

The nature of assay [10]: BET inhibitor-based combinations targeting novel dependencies in MECOM-rearranged (r) AML: UCSD-AML1 cell line (AID 2202235).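 Note: series mostly up to about 46 µM; plate controls were DMSO vehicle wells for no effect and blank wells for full effect; nearly all actives have a fitted effect of over 40% in size.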 Summed up: as §2
The nature of assay [11]: BET inhibitor-based combinations targeting novel dependencies in MECOM-rearranged (r) AML: AML-191 cell line (AID 2202236; note: potency is the fitted concentration of half-maximal effect; nearly all actives have a fitted effect of over 35% in size). Put shortly: as §1
Assay [12] concerns the target Aldehyde dehydrogenase, mitochondrial (Homo sapiens) (UniProt P05091). The assay can be described thus: qHTS for Inhibitors of the Aldehyde Dehydrogenase Family (ALDH2) Primary screen (AID 2061308).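 Note: plate controls were vehicle for no effect and reference inhibitor for full effect; nearly all actives have a fitted effect of over 55% in size.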
Assay [13] deals with Retinaldehyde dehydrogenase 3 (Homo sapiens) (UniProt P47895). The experiment in a line: qHTS for Inhibitors of the Aldehyde Dehydrogenase Family (ALDH1A3) Validation screen (AID 2061312). Note: % is set by controls: 0 for no effect and ±100 for the full control effect; nearly all actives have a fitted effect of over 45% in size.
Assay [14] shares this target. The assay can be described thus: qHTS for Inhibitors of the Aldehyde Dehydrogenase Family (ALDH1A3) Primary screen (AID 2061315).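 Note: plate controls were DMSO vehicle for no effect and reference inhibitor for full effect.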

Structures are written as SMILES. Several values for one entry are separate records, joined by “and”; a condition that tells them apart may be missing. Identical values can stand only once. Results filed as inconclusive are left out. A number with no mark means an inactive call. Activity calls are given as the source filed them. Unless noted, calls come from the whole dose curve; as a rule, active = well fitted curve in the direction sought with a large enough effect; inconclusive = small, poorly fitted or top-dose-only effect, or another doubt; inactive = no such curve, though single readings can be large; an effect the other way counts as inactive or inconclusive.

Sequence of Cellular tumor antigen p53 (Homo sapiens) (P04637 whole entry, looked up): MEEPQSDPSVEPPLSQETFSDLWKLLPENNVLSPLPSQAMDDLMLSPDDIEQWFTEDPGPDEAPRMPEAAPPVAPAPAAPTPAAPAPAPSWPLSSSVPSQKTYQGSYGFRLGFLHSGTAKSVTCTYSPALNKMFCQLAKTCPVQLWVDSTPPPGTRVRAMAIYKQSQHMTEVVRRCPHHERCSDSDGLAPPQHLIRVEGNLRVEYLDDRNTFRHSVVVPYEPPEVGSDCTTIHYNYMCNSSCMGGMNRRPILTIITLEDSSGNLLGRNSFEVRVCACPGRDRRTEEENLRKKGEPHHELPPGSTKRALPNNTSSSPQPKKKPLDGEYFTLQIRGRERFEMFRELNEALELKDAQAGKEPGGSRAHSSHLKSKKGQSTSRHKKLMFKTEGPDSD

As for `COc1ccccc1N1CCN(CCN(C(=O)c2ccc(F)cc2)c2ccccn2)CC1`, in [1], the activation is 5.52%. Also, the Potency result in assay [2] and in assay [3] was “inactive” in each case.
Consider `NC(Cc1cccc(-c2ccccc2CP(=O)(O)O)c1)C(=O)O` (stereo not given), for which the activation in [1] is 5.19%. Also, the Potency entry in [2] and in [3] was “inactive” throughout.
Regarding `CC(N)=NCCCC[C@@H](N)C(=O)O`, in [1], the activation is -1.95%. For the same compound, the Potency entry in assay [2] and in assay [3] was “inactive” throughout.
For the compound `Nc1ccn([C@H]2O[C@H](CO)[C@@H](O)C2(F)F)c(=O)n1`, the activation in assay [1] was 7.37%. Moreover, the Potency entry in [2] and in assay [3] was “inactive” throughout.
As for `Cc1cccc(/C=C/c2ccccc2)n1`, in assay [1], the activation was -2.77%. Also, the Potency entry in assay [2] and in assay [3] was “inactive” in each case.
`Cc1nc2n(c(=O)c1CCN1CCC(c3noc4cc(F)ccc34)CC1)CCCC2O` (stereo not given): the activation in assay [1] was 3.58%. The Potency result in assay [2] and in assay [3] was “inactive” throughout.
As to `Cc1cccc(C2CN(C)CCc3c2cc(O)c(O)c3Cl)c1` (stereo not given), in assay [1], the activation was -49.3%. Moreover, the Potency result in [2] and in [3] was “inactive” each time.
Consider `CCCn1c(=O)c2[nH]c(-c3ccc(S(=O)(=O)O)cc3)nc2n(CCC)c1=O`, for which the activation in assay [1] was -6.22%. The Potency entry in [2] and in assay [3] was “inactive” each time.
Regarding `Cc1cc2c(cc1Cl)N(C(=O)Nc1ccnc3ccccc13)CC2`, the activation in assay [1] was 4.1%. The Potency entry in assay [2] and in assay [3] was “inactive” throughout.
Consider `CCCCCCCCCCCCCCCCCC(=O)OC(CC(=O)O)C[N+](C)(C)C` (stereo not given), for which the activation in assay [1] was -37.9%. Further, the Potency entry in assay [2] and in assay [3] was “inactive” in each case.
For `OCCN1CCN(CC/C=C2/c3ccccc3Sc3ccc(C(F)(F)F)cc32)CC1`, the activation in assay [1] is -48.7%. Also, the Potency result in assay [2] and in [3] was “inactive” in each case.
Regarding `COc1cc(C(=O)OCCCN2CCCN(CCCOC(=O)c3cc(OC)c(OC)c(OC)c3)CC2)cc(OC)c1OC`, in assay [1], the activation was -3.95% and -82%. Also, the Potency entry in [2] and in assay [3] was “inactive” each time.
In the case of `Oc1ccc(C2CNCc3sccc32)cc1O` (stereo not given), the activation in assay [1] was 8.23%. Further, the Potency result in [2] and in assay [3] was “inactive” each time.
As to `COc1ccc2c(c1OC)C(=O)O[C@@H]2[C@H]1c2c(cc3c(c2OC)OCO3)CCN1C`, the Potency in [1] is 21.9 µM (active). Besides, the Potency result in assay [2] and in assay [3] was “inactive” in each case.
As for `C=CCN1CCc2cc(O)c(O)cc2C(c2ccccc2)C1` (stereo not given), in [1], the activation was -43.2%. Moreover, the Potency entry in assay [2] and in [3] was “inactive” in each case.
For the compound `Cc1ccc(O)c(N=Nc2ccccc2)n1`, the activation in assay [1] is 34%. In addition, the Potency entry in assay [2] and in assay [3] was “inactive” each time.
In the case of `Cc1cccc(C#Cc2ccccc2)n1`, the activation in [1] was -6.63% and 22.8%. For the same compound, the Potency entry in [2] and in assay [3] was “inactive” throughout.
As for `NO`, in assay [1], the activation is -15.6%. In addition, the Potency entry in assay [2] and in assay [3] was “inactive” each time.
As for `CN1CCc2cccc3c2C1Cc1ccc(O)c(O)c1-3` (stereo not given), the activation in assay [1] is 49.9%. The Potency result in assay [2] and in [3] was “inactive” in each case.
In the case of `O=C(O)COCCN1CCN(C(c2ccccc2)c2ccc(Cl)cc2)CC1` (stereo not given), in assay [1], the activation was 0.565% and 21.7% and -7.29%. In addition, the Potency result in assay [2] and in assay [3] was “inactive” each time.
As to `c1cc(CN2CCCCC2)cc(OCCCNc2nc3ccccc3s2)c1`, the activation in [1] is 20.9% and -10.6%. Moreover, the Potency result in assay [2] and in [3] was “inactive” throughout.
Regarding `CCOC(=O)C1=C(C)NC(C)=C(C(=O)OC)C1c1cccc([N+](=O)[O-])c1` (stereo not given), the activation in [1] is -7.72%. Also, the Potency entry in assay [2] and in [3] was “inactive” in each case.
For `NC(C(=O)N[C@@H]1C(=O)N2C(C(=O)O)=C(Cl)CS[C@H]12)c1ccccc1` (stereo not given in full), the activation in assay [1] was 6.44%. In addition, the Potency entry in assay [2] and in assay [3] was “inactive” in each case.
For the compound `CCCCOc1cc(CC2CNC(=O)N2)ccc1OC` (stereo not given), the activation in [1] is -11.2%. In addition, the Potency result in assay [2] and in assay [3] was “inactive” throughout.
With `Oc1cc2c(c(Cl)c1O)CCNCC2c1ccccc1` (stereo not given), the activation in assay [1] is -28%. Also, the Potency result in assay [2] and in assay [3] was “inactive” each time.
Turning to `CC(=O)NCCc1c[nH]c2ccc(O)cc12`, the activation in assay [1] was 10.8%. Besides, the Potency entry in assay [2] and in [3] was “inactive” in each case.
Turning to `C=CCN1CCc2c(cc(O)c(O)c2Br)[C@@H](c2ccccc2)C1`, the activation in assay [1] was -46.3%. Further, the Potency entry in [2] and in assay [3] was “inactive” in each case.
Regarding `COC(=O)[C@H]1[C@H]2C[C@H]3c4[nH]c5ccccc5c4CCN3C[C@H]2CC[C@@H]1O`, the activation in assay [1] is -1.08%. Also, the Potency entry in assay [2] and in assay [3] was “inactive” each time.
On to `CN1CCC2(CCN3CCc4c(oc5ccccc45)C3C2)N(C)C1=O` (stereo not given), for which the activation in assay [1] was -14.7%. Besides, the Potency result in assay [2], in [3], in [4], in assay [5], in [6] and in [7] was “inactive” throughout.
For the compound `O=C(/C=C/c1ccc(O)cc1)c1ccc(O)cc1O`, in assay [1], the activation was -26.4%. The Potency result in assay [2], in [3], in assay [4] and in assay [10] was “inactive” throughout. Also, the Potency is 1.2 µM (active) in assay [5]; 0.504 µM (active) in assay [6]; 3.18 µM (active) in [7]; 14.8 µM (active) in assay [8]; 11.8 µM (active) in assay [9]; 26.3 µM (active) in [11].
For `CN1CCC[C@@H]1Cc1c[nH]c2ccc(CCS(=O)(=O)c3ccccc3)cc12`, the activation in assay [1] was 8.47% and -10.4% and 2.33%. The Potency entry in assay [2], in assay [3], in [12] and in assay [13] was “inactive” each time.
For `CN(CCCOc1ccc(Cc2ccccc2)cc1)CCC(=O)O`, the activation in assay [1] is -0.922% and -7.16%. Moreover, the Potency entry in [2], in assay [3], in assay [4], in assay [5], in assay [6] and in assay [13] was “inactive” in each case. Besides, in [14], the Potency result was “inactive”.
